13 molecules from PubChem BioAssay can be followed below.

Assay [1] can be described thus: resazurin metabolic signal in HepG2 cells – cell-based, resazurin fluorescence, 24 h, PK04 Diversity Set, profiling panel (AID 1172). Note: test concentration not given here. The following applies: HepG2 viability, higher = more signal.
Assay [2] is described as follows: budding yeast growth changes without added modifier – OD600, strain BY4716, 24 h, basal condition, primary screen (AID 1173). The note with it: S. cerevisiae BY4716 growth, OD600, 24 h; higher = more signal, called active from +8 up or from −8 down.
The nature of assay [3]: viability profiling in MM1S myeloma cells – cell-based, resazurin fluorescence, basal, 24 h, PK04 Diversity Set, profiling panel (AID 1174).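 Note: MM1S multiple myeloma cell line; test concentration not given here.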 The following applies: higher = more signal, called active from +8 up or from −8 down. On the technique in general: Alamar Blue is a resazurin reagent that responds to reducing activity.
Assay [4] has as its target Dihydroorotate dehydrogenase (quinone), mitochondrial (Plasmodium falciparum (isolate 3D7)) (UniProt Q08210). In words: inhibition of P. falciparum DHODH – biochemical, C-terminal His tag, absorbance 600 nm, primary screen (AID 1175).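 Note: recombinant parasite enzyme with a five histidine tag at its C terminus; test concentration not given here.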 The note with it: PfDHODH enzyme, DCIP absorbance 600 nm; higher = more signal, called active from +8 up or from −8 down.
Assay [5] is described as follows: inhibition of PAO1 biofilm formation – strain PAO1, LB-PBS medium, absorbance 600 nm, primary screen (AID 1176). Note: test concentration not given here. The following applies: P. aeruginosa PAO1 growth/biofilm, A600, 12 h; higher = more signal.
Assay [6] is described as follows: growth modulation of vineyard yeast isolate – strain RM11-1a, OD600, basal, 24 h, primary screen (AID 1177).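 Note: cultures grown under basal conditions with no added stressor; test concentration not given here.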 The note with it: S. cerevisiae RM11-1a growth, OD600, 24 h; higher = more signal, called active from +8 up or from −8 down.
Assay [7] is described as follows: growth of efflux-deficient E. coli DRC39 – strain DRC39, OD650, 24 h, E. coli filamentation inducers, primary screen (AID 1178).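 Note: growth measured as culture turbidity by optical density at 650 nm; test concentration not given here.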 The following applies: E. coli DRC39 acrAB, higher = more signal, called active from +8 up or from −8 down.
Assay [8] can be described thus: growth of efflux-deficient E. coli DRC39 – strain DRC39, OD650, 48 h, E. coli filamentation inducers, primary screen (AID 1179).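 Note: screen aims at cell division blockers that make cells filament.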 The following applies: E. coli DRC39 delta-acrAB growth, higher = more signal, called active from +8 up or from −8 down.
A short description of assay [9]: viability profiling in RPMI8226 myeloma cells – cell-based, resazurin fluorescence, basal, 24 h, PK04 Diversity Set, profiling panel (AID 1180).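 Note: RPMI8826 multiple myeloma cell line at 5000 cells per well; test concentration not given here.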 The following applies: higher = more signal.
The target in assay [10] is E3 ubiquitin-protein ligase XIAP (Homo sapiens) (UniProt P98170). The assay can be described thus: small molecules binding XIAP protein – biophysical, small-molecule microarray, fluorescence 635 nm, primary screen (AID 1181).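 Note: score merges 667 nm emission and signal to noise over triplicate slides.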 The following applies: higher = more signal.

Active and inactive are the calls of the source. Unless noted, the rule behind the calls is not given here.

Chain of Dihydroorotate dehydrogenase (quinone), mitochondrial (Plasmodium falciparum (isolate 3D7)) (Q08210 whole entry, looked up): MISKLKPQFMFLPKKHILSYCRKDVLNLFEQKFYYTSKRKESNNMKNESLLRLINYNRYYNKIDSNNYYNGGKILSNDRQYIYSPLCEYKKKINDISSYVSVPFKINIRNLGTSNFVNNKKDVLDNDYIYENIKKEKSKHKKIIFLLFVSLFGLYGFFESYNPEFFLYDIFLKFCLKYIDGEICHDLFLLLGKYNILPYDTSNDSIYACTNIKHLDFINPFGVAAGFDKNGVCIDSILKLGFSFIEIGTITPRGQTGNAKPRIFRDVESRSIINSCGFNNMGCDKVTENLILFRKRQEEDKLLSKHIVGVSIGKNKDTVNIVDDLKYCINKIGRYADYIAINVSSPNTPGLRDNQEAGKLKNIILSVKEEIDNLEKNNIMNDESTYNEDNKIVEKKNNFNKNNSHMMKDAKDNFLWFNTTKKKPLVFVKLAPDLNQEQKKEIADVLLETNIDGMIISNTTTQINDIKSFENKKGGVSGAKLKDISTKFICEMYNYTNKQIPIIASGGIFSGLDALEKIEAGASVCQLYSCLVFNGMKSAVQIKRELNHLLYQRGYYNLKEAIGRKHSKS
Chain of E3 ubiquitin-protein ligase XIAP (Homo sapiens) (P98170 whole entry, looked up): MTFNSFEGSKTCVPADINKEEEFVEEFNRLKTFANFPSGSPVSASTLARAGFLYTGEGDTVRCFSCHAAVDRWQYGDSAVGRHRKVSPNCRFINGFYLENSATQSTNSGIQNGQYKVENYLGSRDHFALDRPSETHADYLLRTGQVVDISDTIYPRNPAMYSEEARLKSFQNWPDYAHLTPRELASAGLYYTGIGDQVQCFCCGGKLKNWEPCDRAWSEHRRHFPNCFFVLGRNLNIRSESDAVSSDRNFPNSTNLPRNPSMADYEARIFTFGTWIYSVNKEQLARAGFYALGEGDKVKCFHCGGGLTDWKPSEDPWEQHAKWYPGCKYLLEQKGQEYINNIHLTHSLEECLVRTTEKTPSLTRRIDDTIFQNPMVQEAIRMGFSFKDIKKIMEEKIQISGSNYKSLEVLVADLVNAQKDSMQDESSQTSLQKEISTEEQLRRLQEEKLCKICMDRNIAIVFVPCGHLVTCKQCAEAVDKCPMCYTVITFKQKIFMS

As to `CCOC(=O)C[C@H]1[C@H](OC(=O)c2ccc(C(=O)c3ccccc3)cc2)[C@@H](NC(=O)c2ccc3ccccc3n2)c2cc(OCCCO)ccc2N1C(=O)c1ccc2ccccc2n1`, the z-score in assay [1] was 0.44; in assay [2], -0.0495 (inactive); in assay [3] it was 0.433 (inactive); in assay [5] it was 0.808 (inactive); in assay [6], 0.081 (inactive); in assay [7] it was 0.322 (inactive). Besides, the z-score was 0.388 (inactive) in assay [8] and 0.416 in [9]. The composite z-score in [4] is 0.681 (inactive); in assay [10] it was -0.0525.

In the case of `CC(C)[C@H]1COC(=O)N1C(=O)[C@H]1[C@@H](c2ccccc2)N(c2ccccc2)O[C@@H]1C`, the z-score was 0.701 in assay [1]; -1.42 (inactive) in assay [2]; 0.517 (inactive) in assay [3]; 0.0694 (inactive) in assay [5]; 1.46 (inactive) in [6]; 0.166 (inactive) in assay [7]. Further, the z-score in assay [8] was 0.703 (inactive); in assay [9], 1.41. For the same molecule, the composite z-score in assay [4] was -0.656 (inactive); in assay [10], 0.0785.

As for `[N-]=[N+]=NCc1ccccc1C[C@]1(C(=O)NCCN2CCOCC2)N=C(c2ccc(OCCCO)cc2)O[C@H]1c1ccccc1CN=[N+]=[N-]`, the z-score in [1] was 0.0176; in assay [2] it was -2.56 (inactive); in [3], 0.836 (inactive); in assay [5], 0.428 (inactive); in assay [6] it was -1.95 (inactive); in assay [7], 1.93 (inactive). Besides, the z-score in [8] is 0.844 (inactive); in assay [9], 0.0688. For the same molecule, the results for the composite z-score in assay [4] and in assay [10] were 1.31 (inactive) and 0.0871, respectively.

For the molecule `C=C[C@H](OC)[C@@H](OC(=O)Nc1ccc(SC)cc1)c1ccc(OCCO)cc1`, the z-score in assay [1] is -0.237; in [2], -1.95 (inactive); in assay [3] it was -0.895 (inactive); in assay [5], 0.662 (inactive); in assay [6], 0.39 (inactive); in assay [7], 0.0364 (inactive). The z-score in assay [8] was 0.0255 (inactive); in assay [9], -0.204. Besides, the composite z-score in [4] was -1.02 (inactive); in assay [10], -0.0559.

As for `O=C1c2ccccc2[C@@]2(Cc3ccccc3N(Cc3ccccc3)C2=O)[C@H](c2ccc(CO)cc2)N1Cc1ccccc1C(F)(F)F`, the z-score in assay [1] was -0.897; in [2], -0.614 (inactive); in assay [3], -1.28 (inactive); in assay [5], 0.127 (inactive); in assay [6] it was 0.349 (inactive); in assay [7], 0.225 (inactive). Also, the z-score in assay [8] is 0.429 (inactive); in assay [9] it was -0.59. Moreover, the composite z-score was -4.41 (inactive) in assay [4] and -0.148 in assay [10].

Turning to `C=CCNC(=O)[C@H]1[C@@H]2C(=O)O[C@@H](c3ccccc3)[C@@H](c3ccccc3)N2[C@@H](c2ccc(O)cc2)[C@]12C(=O)Nc1ccc(C#Cc3ccc(OC)cc3)cc12`, the z-score in [1] was -1.56; in [2] it was 0.885 (inactive); in assay [3], -1.57 (inactive); in assay [5] it was 0.971 (inactive); in assay [6], 1.14 (inactive); in assay [7], 0.461 (inactive). Moreover, the z-score was 0.0221 (inactive) in assay [8] and -3.24 in assay [9]. Moreover, the composite z-score is -27 (active) in assay [4] and -0.0022 in assay [10].

Regarding `C=C(CCCC)C(=O)CC[C@@H](OC(=O)c1ccccc1-c1ccccc1C(=O)O)c1ccc(CO)o1`, the z-score in assay [1] was 0.0232; in [2], -0.712 (inactive); in assay [3] it was 0.225 (inactive); in assay [5] it was 1.32 (inactive); in assay [6], -0.279 (inactive); in assay [7], -0.079 (inactive). In addition, the z-score in assay [8] was -0.218 (inactive); in assay [9], -0.0459. The composite z-score is -2.93 (inactive) in assay [4] and 0.0842 in assay [10].

For the molecule `CCCC[C@H]1OB(O)C[C@H]2C1=C(COc1ccccc1)C[C@H]1C(=O)N(Cc3ccccc3)C(=O)[C@H]12`, the z-score in [1] was 0.552; in [2] it was -1.91 (inactive); in assay [3], 0.804 (inactive); in assay [5] it was -0.802 (inactive); in assay [6], -0.0955 (inactive); in [7], 0.875 (inactive). Besides, the z-score in assay [8] was -0.281 (inactive); in assay [9] it was 0.421. Also, the composite z-score was -1.25 (inactive) in [4] and 0.0617 in assay [10].

With `C#C[C@H](O[Si](C#CCCCCCC)(C(C)C)C(C)C)c1ccccc1`, the z-score was 0.465 in assay [1]; 0.0181 (inactive) in [2]; 0.221 (inactive) in assay [3]; -0.984 (inactive) in assay [5]; -0.0669 (inactive) in assay [6]; 0.0687 (inactive) in [7]. In addition, the z-score in assay [8] was 0.577 (inactive); in assay [9], 0.783. Also, the composite z-score in assay [4] is -0.719 (inactive); in assay [10] it was 0.0406.

For the molecule `[N-]=[N+]=NCc1ccccc1C[C@]1(C(=O)N2CCOCC2)N=C(c2ccc(OCCCO)cc2)O[C@H]1c1ccccc1`, the z-score was -0.552 in assay [1]; -0.34 (inactive) in assay [2]; -2.29 (inactive) in assay [3]; -0.537 (inactive) in assay [5]; 0.328 (inactive) in [6]; 0.685 (inactive) in assay [7]. Besides, the results for the z-score in [8] and in assay [9] were 0.694 (inactive) and -4.46, respectively. Moreover, the composite z-score was 1.44 (inactive) in [4] and -0.0884 in assay [10].

Consider `CN(C)CCCN1C(=O)[C@@]2(c3ccc([N+](=O)[O-])cc3)CC(=O)N(C3CCCCC3)[C@@H]2c2ccc(CO)cc21`, for which the z-score in assay [1] is 1.57; in assay [2], -1.28 (inactive); in assay [3], 1.11 (inactive); in assay [5], -0.6 (inactive); in assay [6], -1.45 (inactive); in assay [7], 0.244 (inactive). In addition, the z-score in assay [8] was 0.876 (inactive); in [9] it was 1.12. The results for the composite z-score in assay [4] and in assay [10] were -3.88 (inactive) and -0.0374, respectively.

In the case of `O=C(NCC(F)(F)F)[C@@H]1c2ccccc2C(=O)N(Cc2ccccc2)[C@H]1c1ccc(CO)cc1`, the z-score in assay [1] was -0.699; in assay [2], -0.0657 (inactive); in assay [3] it was -0.294 (inactive); in assay [5], -0.0654 (inactive); in [6], 0.0566 (inactive); in assay [7], 0.126 (inactive). Further, the z-score in assay [8] is 0.606 (inactive); in [9], 0.368. In addition, the values for the composite z-score in assay [4] and in [10] were -1.09 (inactive) and -0.239, respectively.

On to `CC(=O)n1cc(C(O)C2C=CC3C(=O)N(c4ccccc4)C(=O)C3N2Nc2ccc(C#N)cc2)c2ccccc21` (stereo not given), for which the z-score in assay [1] is -0.592; in assay [2] it was -2.71 (inactive); in assay [3] it was -0.897 (inactive); in [5] it was 0.956 (inactive); in assay [6] it was -0.129 (inactive); in assay [7], -0.698 (inactive). The results for the z-score in assay [8] and in [9] were -0.119 (inactive) and -0.189, respectively. The composite z-score in assay [4] was -0.796 (inactive); in assay [10], 0.147.
